# Experiments:
# Assay in all cases: DAPPL (digital affinity profiling via proximity ligation, sequencing); 10 mM Tris-HCl pH 7.5, 50 mM NaCl, 1 mM DTT, 4% glycerol, room temperature, 30 min; GST-TFs on glutathione beads, 16-mer random dsDNA library, 0.1% formaldehyde crosslink after washing; high values mean tight binding
# Settings in all cases: protein: recombinant; tags: N-terminal GST; dsDNA, one strand shown
# FLI1 = molecular target: T1, FLI1 (Homo sapiens, UniProt Q01543 1-452)
# T1 sequence: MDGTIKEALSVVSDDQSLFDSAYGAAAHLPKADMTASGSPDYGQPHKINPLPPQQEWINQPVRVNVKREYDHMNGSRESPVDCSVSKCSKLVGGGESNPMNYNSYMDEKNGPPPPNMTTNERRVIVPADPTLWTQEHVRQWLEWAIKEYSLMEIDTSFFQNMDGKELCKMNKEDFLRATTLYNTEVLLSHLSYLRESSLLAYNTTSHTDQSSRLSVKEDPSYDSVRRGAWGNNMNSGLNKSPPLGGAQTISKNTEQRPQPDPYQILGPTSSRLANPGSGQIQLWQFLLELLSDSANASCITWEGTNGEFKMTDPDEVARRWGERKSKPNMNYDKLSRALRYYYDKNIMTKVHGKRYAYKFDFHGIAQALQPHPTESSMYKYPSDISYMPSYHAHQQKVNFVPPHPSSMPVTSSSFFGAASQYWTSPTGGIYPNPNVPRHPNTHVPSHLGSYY
# Procedure, shortened: (§1)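 Yeast served to express human transcription factors as GST fusions, which were then captured on glutathione beads and labelled with DNA barcodes. Pooled with a tag-only sample, they were incubated with 200 nmole of a 16-mer random double-stranded DNA library for 30 min at room temperature in Tris/NaCl/DTT/glycerol buffer, washed, crosslinked with 0.1% formaldehyde, ligated by proximity, amplified by PCR and sequenced. Dividing each hexamer's read frequency for a factor by its frequency for the tag-only sample gives the binding signal.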
# ELK1 = molecular target: T2, ELK1 (Homo sapiens, UniProt P19419 1-428)
# T2 sequence: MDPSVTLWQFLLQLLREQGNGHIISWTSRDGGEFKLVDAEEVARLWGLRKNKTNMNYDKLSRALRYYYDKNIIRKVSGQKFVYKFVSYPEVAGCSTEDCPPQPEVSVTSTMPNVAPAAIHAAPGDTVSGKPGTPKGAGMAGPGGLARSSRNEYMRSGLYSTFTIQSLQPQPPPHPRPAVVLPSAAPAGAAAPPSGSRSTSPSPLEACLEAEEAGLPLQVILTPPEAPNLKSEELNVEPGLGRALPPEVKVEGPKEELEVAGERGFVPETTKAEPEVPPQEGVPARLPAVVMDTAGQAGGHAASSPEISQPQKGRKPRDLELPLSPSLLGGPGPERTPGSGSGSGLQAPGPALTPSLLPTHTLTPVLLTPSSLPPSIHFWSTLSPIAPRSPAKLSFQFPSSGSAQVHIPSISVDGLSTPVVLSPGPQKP
# Procedure, shortened: as §1
# GABPA = molecular target: T3, GABPA (Homo sapiens, UniProt Q06546 1-454)
# T3 sequence: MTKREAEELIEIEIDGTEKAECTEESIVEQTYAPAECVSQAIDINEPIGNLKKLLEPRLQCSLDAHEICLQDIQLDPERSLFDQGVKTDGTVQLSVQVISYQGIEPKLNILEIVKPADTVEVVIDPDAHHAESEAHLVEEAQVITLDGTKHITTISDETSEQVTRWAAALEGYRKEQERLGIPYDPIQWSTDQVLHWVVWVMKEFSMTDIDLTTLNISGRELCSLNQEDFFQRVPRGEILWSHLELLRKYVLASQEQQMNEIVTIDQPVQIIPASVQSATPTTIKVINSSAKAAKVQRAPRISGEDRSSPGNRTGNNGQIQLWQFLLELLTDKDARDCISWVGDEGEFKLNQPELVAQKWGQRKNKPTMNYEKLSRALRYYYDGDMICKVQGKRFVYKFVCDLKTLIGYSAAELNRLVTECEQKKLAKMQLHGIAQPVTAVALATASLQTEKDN
# Procedure, shortened: as §1
# ERG = molecular target: T4, ERG (Homo sapiens, UniProt P11308 1-479)
# T4 sequence: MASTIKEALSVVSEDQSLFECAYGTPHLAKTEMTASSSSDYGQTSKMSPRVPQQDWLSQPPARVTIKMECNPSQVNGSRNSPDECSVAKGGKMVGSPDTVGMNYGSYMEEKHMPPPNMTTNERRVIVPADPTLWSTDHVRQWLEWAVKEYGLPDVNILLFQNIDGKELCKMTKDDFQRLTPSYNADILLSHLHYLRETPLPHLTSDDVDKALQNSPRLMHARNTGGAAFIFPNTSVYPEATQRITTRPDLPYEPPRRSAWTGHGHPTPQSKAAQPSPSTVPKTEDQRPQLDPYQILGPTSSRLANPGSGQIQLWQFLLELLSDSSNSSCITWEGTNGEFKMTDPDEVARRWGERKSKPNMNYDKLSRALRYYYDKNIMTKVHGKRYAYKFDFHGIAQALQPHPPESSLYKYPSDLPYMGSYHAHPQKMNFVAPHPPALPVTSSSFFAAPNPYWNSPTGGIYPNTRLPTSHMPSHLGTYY
# Procedure, shortened: as §1
# ELF1 = ELF1 (Homo sapiens, UniProt P32519 1-619)
# Sequence of ELF1 (P32519 whole entry): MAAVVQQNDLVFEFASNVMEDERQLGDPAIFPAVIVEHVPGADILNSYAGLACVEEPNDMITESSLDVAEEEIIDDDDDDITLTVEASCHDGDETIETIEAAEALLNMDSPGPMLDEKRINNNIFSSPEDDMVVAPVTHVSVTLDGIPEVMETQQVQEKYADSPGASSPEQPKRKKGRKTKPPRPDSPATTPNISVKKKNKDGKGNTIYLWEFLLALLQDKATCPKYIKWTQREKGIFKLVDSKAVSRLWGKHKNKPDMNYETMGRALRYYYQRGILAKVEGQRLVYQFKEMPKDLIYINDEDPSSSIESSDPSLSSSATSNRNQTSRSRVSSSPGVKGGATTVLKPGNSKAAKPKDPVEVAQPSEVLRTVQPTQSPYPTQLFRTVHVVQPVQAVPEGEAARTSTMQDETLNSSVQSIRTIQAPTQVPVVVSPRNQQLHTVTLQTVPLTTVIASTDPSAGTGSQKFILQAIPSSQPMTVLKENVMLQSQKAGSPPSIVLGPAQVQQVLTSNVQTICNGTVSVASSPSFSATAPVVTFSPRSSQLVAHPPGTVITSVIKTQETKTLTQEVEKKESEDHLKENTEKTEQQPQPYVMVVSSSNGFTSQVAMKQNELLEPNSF
# Procedure, shortened: as §1
# EHF = molecular target: T5, EHF (Homo sapiens, UniProt Q9NZC4 1-300)
# T5 sequence: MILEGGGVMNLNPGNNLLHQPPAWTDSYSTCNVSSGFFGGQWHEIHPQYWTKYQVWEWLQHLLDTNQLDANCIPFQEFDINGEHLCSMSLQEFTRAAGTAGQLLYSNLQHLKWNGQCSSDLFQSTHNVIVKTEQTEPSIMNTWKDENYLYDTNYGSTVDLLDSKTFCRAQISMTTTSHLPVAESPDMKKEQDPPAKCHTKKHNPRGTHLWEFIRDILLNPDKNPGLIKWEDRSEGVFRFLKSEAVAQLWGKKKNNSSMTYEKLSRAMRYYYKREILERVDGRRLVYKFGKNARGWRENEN
# Procedure, shortened: as §1
# SPIB = SPIB (Homo sapiens, UniProt Q01892 1-262)
# Sequence of SPIB (Q01892 whole entry): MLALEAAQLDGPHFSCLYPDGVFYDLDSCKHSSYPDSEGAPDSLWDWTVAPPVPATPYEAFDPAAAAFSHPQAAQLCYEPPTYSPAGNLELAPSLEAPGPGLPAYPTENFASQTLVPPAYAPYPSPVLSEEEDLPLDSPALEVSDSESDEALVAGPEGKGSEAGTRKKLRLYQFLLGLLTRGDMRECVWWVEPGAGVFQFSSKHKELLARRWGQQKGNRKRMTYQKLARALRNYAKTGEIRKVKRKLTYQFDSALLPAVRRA
# Procedure, shortened: as §1
# SPIC = molecular target: T6, SPIC (Homo sapiens, UniProt Q8N5J4 1-248)
# T6 sequence: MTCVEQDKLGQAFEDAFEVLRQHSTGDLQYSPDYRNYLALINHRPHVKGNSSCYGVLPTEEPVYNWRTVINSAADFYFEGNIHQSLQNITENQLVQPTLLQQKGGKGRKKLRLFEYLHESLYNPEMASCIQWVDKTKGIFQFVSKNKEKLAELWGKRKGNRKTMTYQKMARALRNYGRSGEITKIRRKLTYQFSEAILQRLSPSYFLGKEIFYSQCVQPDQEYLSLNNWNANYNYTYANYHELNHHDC
# Procedure, shortened: as §1
# ELF4 = ELF4 (Homo sapiens, UniProt Q99607 1-663)
# Sequence of ELF4 (Q99607 whole entry): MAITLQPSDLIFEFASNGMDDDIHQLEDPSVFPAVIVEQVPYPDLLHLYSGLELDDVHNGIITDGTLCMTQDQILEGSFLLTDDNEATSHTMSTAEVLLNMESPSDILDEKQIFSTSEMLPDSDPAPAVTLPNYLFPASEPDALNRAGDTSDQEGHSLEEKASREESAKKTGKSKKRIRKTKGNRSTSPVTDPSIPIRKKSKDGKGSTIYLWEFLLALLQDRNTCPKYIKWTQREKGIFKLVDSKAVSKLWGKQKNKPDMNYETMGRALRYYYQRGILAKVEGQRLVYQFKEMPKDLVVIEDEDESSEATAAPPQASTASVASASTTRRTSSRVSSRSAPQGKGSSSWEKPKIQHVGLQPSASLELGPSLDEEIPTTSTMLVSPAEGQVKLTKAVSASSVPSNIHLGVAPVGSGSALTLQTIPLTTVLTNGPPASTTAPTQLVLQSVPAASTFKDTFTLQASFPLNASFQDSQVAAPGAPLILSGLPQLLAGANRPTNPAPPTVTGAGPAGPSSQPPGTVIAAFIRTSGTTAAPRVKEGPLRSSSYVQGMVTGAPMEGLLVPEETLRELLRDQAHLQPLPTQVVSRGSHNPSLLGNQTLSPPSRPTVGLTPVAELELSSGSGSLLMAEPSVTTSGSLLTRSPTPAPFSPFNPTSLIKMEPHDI
# Procedure, shortened: as §1
# ELK4 = molecular target: T7, ELK4 (Homo sapiens, UniProt P28324-2 1-405)
# T7 sequence: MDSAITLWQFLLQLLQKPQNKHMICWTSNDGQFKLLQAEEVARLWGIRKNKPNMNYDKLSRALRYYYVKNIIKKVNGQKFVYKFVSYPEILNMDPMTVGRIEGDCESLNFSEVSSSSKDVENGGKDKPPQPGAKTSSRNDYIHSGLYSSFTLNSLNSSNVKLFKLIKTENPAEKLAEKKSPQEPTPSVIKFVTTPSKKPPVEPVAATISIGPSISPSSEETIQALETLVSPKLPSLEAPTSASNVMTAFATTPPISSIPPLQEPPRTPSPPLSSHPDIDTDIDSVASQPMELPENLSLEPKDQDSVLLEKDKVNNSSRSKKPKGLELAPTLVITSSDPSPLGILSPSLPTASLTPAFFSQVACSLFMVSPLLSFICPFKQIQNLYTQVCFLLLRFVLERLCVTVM
# Procedure, shortened: as §1
# ETV2 = molecular target: T8, ETV2 (Homo sapiens, UniProt O00321 1-342)
# T8 sequence: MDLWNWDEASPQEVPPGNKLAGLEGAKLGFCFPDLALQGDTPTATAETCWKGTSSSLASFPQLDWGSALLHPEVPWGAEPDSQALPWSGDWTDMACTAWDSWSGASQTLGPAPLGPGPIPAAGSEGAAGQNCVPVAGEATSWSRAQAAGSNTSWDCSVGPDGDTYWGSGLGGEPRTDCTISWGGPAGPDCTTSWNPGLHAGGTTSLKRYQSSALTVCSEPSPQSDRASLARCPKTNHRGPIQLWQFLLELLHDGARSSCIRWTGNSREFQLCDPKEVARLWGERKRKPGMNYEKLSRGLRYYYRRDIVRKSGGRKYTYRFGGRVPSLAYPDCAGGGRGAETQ
# Procedure, shortened: as §1
# ETV1 = ETV1 (Homo sapiens, UniProt P50549 1-477)
# Sequence of ETV1 (P50549 whole entry): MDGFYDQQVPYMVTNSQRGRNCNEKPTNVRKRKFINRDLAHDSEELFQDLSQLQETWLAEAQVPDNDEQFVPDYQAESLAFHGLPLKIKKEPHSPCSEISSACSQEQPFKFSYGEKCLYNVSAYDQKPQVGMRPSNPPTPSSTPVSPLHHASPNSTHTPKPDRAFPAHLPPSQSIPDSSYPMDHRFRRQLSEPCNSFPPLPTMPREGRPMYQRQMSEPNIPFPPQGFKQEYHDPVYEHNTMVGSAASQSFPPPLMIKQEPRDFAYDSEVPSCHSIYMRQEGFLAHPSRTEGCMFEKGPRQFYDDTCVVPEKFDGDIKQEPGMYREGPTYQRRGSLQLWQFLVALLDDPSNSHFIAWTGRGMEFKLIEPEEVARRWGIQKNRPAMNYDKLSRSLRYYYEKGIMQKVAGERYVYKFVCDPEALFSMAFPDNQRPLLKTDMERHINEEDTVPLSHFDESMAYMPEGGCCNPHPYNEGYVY
# Procedure, shortened: as §1
# ERF = molecular target: T9, ERF (Homo sapiens, UniProt P50548 1-548)
# T9 sequence: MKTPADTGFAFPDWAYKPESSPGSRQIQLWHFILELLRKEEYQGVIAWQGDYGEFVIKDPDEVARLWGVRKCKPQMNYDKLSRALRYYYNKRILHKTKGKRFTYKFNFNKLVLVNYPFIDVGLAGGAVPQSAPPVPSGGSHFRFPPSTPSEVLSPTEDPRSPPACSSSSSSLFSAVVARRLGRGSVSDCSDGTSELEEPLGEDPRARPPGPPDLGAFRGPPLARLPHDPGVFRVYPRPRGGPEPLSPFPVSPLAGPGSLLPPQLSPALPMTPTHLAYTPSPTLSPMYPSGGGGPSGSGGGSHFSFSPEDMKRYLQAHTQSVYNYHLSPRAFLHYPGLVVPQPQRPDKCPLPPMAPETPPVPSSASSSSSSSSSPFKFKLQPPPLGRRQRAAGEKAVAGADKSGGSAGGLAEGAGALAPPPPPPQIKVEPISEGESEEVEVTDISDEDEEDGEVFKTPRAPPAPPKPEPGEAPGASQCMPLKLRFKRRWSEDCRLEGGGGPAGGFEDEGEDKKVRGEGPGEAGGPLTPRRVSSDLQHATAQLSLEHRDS
# Procedure, shortened: as §1
# ETV3L = molecular target: T10, ETV3L (Homo sapiens, UniProt Q6ZN32 1-361)
# T10 sequence: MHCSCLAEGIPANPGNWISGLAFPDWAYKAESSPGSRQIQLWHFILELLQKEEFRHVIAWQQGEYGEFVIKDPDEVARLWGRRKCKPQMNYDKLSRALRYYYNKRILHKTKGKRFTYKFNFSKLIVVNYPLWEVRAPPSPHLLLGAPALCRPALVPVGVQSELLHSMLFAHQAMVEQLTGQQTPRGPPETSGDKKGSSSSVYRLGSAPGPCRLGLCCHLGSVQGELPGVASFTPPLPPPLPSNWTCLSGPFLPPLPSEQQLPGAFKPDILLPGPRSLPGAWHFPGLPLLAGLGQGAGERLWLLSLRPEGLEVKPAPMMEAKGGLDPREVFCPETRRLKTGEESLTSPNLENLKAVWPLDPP
# Procedure, shortened: as §1
# ETS2 = molecular target: T11, ETS2 (Homo sapiens, UniProt P15036 1-469)
# T11 sequence: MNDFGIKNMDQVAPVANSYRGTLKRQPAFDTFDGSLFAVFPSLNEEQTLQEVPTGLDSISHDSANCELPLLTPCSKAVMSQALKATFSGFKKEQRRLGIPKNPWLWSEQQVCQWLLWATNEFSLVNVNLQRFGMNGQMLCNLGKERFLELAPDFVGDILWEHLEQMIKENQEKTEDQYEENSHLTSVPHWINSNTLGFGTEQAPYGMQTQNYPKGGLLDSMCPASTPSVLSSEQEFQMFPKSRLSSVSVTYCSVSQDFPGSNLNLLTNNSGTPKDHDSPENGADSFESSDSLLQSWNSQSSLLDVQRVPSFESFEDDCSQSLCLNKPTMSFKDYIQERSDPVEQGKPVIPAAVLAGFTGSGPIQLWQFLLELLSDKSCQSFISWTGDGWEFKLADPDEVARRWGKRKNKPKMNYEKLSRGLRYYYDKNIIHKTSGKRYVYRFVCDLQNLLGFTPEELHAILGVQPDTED
# Procedure, shortened: as §1
# ETV7 = molecular target: T12, ETV7 (Homo sapiens, UniProt Q9Y603 1-341)
# T12 sequence: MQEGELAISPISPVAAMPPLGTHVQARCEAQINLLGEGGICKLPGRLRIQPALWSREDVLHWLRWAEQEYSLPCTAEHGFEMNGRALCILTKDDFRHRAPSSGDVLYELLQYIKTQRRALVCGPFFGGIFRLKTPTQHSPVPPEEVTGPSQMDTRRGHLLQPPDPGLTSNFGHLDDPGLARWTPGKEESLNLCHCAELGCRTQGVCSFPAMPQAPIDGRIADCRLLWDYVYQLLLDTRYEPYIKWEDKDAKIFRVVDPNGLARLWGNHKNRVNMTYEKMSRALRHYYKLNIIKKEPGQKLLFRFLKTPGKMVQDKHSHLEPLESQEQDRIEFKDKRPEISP
# Procedure, shortened: as §1
# ETV6 = ETV6 (Homo sapiens, UniProt P41212 1-452)
# Sequence of ETV6 (P41212 whole entry): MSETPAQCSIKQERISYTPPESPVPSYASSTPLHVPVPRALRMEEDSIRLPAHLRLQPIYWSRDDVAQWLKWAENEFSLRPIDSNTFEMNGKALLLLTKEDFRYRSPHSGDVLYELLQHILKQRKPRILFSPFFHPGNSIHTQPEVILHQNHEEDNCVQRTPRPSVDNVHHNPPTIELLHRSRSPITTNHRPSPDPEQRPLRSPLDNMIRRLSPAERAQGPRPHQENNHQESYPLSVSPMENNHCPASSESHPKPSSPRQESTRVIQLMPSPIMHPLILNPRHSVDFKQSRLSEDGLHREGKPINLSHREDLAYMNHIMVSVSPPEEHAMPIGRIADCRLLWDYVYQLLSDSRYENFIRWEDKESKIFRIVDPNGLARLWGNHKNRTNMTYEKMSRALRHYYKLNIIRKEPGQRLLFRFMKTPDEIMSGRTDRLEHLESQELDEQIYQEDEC
# Procedure, shortened: as §1
sequence,measurement,setting,value
GTTCGC,binding signal,FLI1,"1.06 fold enrichment (6-mer frequency, TF over GST control)"
same,binding signal,ELK1,"1.08 fold enrichment (6-mer frequency, TF over GST control)"
same,binding signal,GABPA,"1.03 fold enrichment (6-mer frequency, TF over GST control)"
same,binding signal,ERG,"1.04 fold enrichment (6-mer frequency, TF over GST control)"
same,binding signal,ELF1,"1.02 fold enrichment (6-mer frequency, TF over GST control)"
same,binding signal,EHF,"1.05 fold enrichment (6-mer frequency, TF over GST control)"
same,binding signal,SPIB,"1.11 fold enrichment (6-mer frequency, TF over GST control)"
same,binding signal,SPIC,"1.17 fold enrichment (6-mer frequency, TF over GST control)"
same,binding signal,ELF4,"1.1 fold enrichment (6-mer frequency, TF over GST control)"
same,binding signal,ELK4,"1.16 fold enrichment (6-mer frequency, TF over GST control)"
same,binding signal,ETV2,"1.11 fold enrichment (6-mer frequency, TF over GST control)"
same,binding signal,ETV1,"1.14 fold enrichment (6-mer frequency, TF over GST control)"
same,binding signal,ERF,"1.18 fold enrichment (6-mer frequency, TF over GST control)"
same,binding signal,ETV3L,"1.07 fold enrichment (6-mer frequency, TF over GST control)"
same,binding signal,ETS2,"1 fold enrichment (6-mer frequency, TF over GST control)"
same,binding signal,ETV7,"1.02 fold enrichment (6-mer frequency, TF over GST control)"
same,binding signal,ETV6,"1.07 fold enrichment (6-mer frequency, TF over GST control)"

# Source: PMC7862700, “An all-to-all approach to the identification of sequence-specific readers for epigenetic DNA modifications on cytosine”
